From PubChem BioAssay (NCI) come the findings set out here.

Among the test systems are SR leukemia; RPMI-8226 leukemia; OVCAR-8 ovarian; OVCAR-5 ovarian; OVCAR-4 ovarian; IGROV1 ovarian; OVCAR-3 ovarian; NCI/ADR-RES ovarian; T-47D breast; MDA-MB-435 melanoma; SW-620 colon; MCF7 breast; HCT-116 colon; HS 578T breast; BT-549 breast; KM12 colon; SK-OV-3 ovarian; HCC-2998 colon.
Holding throughout (assay): NCI-60 one-dose screen, 48 h (100 = growth as untreated, 0 = no growth, -100 = all killed)
Settings in all cases: 10 µM unless noted

Each structure is given as a SMILES string. Values joined by “and” are separate entries in the source; they are usually repeats but may differ in a detail not shown here. Equal entries are not always repeated. About 83,000 compounds went through this panel and 20% of them were active in at least one assay; those are over-represented in the sample as a whole.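 Step 1: grow cells in 96-well plates. Step 2: add test compound at a single concentration. Step 3: incubate 48 h. Step 4: record percent growth.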 Active and inactive are the calls of the source. Rule for the calls: active = growth percent below 10; inactive = the rest.

Take `CC1=C/C(O)CC(=O)Cc2nc(co2)C(=O)N2CCC=C2C(=O)OC(C(C)C)C(C)/C=C\C(=O)NC/C=C\1` (stereo unspecified): the growth was 17.9% (inactive) with SR leukemia; 60.7% (inactive) with RPMI-8226 leukemia; 74% (inactive) in the assay with OVCAR-8 ovarian; 94.8% (inactive) in the assay with OVCAR-5 ovarian; 78.5% (inactive) in the assay with OVCAR-4 ovarian; 3.64% (active) with IGROV1 ovarian. The growth in the assay on OVCAR-3 ovarian was 85% (inactive); in the assay with NCI/ADR-RES ovarian it was 109% (inactive); with T-47D breast, 89.4% (inactive); in the assay with MDA-MB-435 melanoma it was 81.2% (inactive); in the assay on SW-620 colon it was 59.9% (inactive); in the assay with MCF7 breast it was 71.8% (inactive). Besides, the growth in the assay on HCT-116 colon was 34.3% (inactive).

With `c1ccc(CNCCNCc2ccccc2)cc1`, the growth with SR leukemia is 95.3% (inactive); with RPMI-8226 leukemia, 101% (inactive); in the assay on OVCAR-8 ovarian it was 124% (inactive); in the assay on OVCAR-5 ovarian, 102% (inactive); in the assay with OVCAR-4 ovarian it was 103% (inactive); with IGROV1 ovarian, 120% (inactive). In addition, the growth with OVCAR-3 ovarian was 121% (inactive); in the assay on HS 578T breast, 114% (inactive); with NCI/ADR-RES ovarian, 112% (inactive); in the assay on T-47D breast, 103% (inactive); in the assay with BT-549 breast it was 107% (inactive); in the assay on MDA-MB-435 melanoma, 106% (inactive). Further, the growth was 107% (inactive) with SW-620 colon, 93.4% (inactive) in the assay with MCF7 breast, 103% (inactive) in the assay with HCT-116 colon and 120% (inactive) in the assay on KM12 colon.

For the compound `NN1CCOC(c2ccccc2)C1` (stereo unspecified), the growth is 29.8% (inactive) in the assay with SR leukemia; 103% (inactive) in the assay on OVCAR-8 ovarian; 97.1% (inactive) in the assay with OVCAR-5 ovarian; 119% (inactive) in the assay with OVCAR-4 ovarian; 106% (inactive) in the assay with SK-OV-3 ovarian; 122% (inactive) in the assay with IGROV1 ovarian. For the same compound, the growth in the assay on OVCAR-3 ovarian was 106% (inactive); with HS 578T breast, 99.5% (inactive); in the assay on NCI/ADR-RES ovarian, 105% (inactive); in the assay on T-47D breast it was 109% (inactive); with BT-549 breast it was 102% (inactive); in the assay with MDA-MB-435 melanoma it was 106% (inactive). Moreover, the growth with SW-620 colon was 98% (inactive); with MCF7 breast, 91.8% (inactive); in the assay with HCT-116 colon, 91.2% (inactive); in the assay on HCC-2998 colon, 107% (inactive); in the assay on KM12 colon, 101% (inactive).

On to `O=C1OC(C(O)C(O)CO)C(O)=C1O` (stereo unspecified), for which the growth in the assay on SR leukemia is 103% (inactive) and 107% (inactive); in the assay on OVCAR-8 ovarian it was 102% (inactive) and 105% (inactive); in the assay on OVCAR-5 ovarian, 94.6% (inactive) and 96.4% (inactive); in the assay with OVCAR-4 ovarian it was 106% (inactive) and 112% (inactive); in the assay with SK-OV-3 ovarian it was 114% (inactive) and 92.9% (inactive); with IGROV1 ovarian, 111% (inactive). Also, the growth in the assay on OVCAR-3 ovarian was 115% (inactive) and 109% (inactive); with HS 578T breast, 120% (inactive) and 119% (inactive); in the assay with NCI/ADR-RES ovarian, 95% (inactive) and 102% (inactive); in the assay with T-47D breast, 103% (inactive) and 83.1% (inactive); in the assay with BT-549 breast, 106% (inactive); in the assay with MDA-MB-435 melanoma, 114% (inactive) and 109% (inactive). Moreover, the growth was 117% (inactive) and 105% (inactive) in the assay on SW-620 colon; 98.9% (inactive) and 97.4% (inactive) with MCF7 breast; 100% (inactive) and 92.8% (inactive) with HCT-116 colon.

In the case of `O=C(O)/C=C\C(=O)Nc1cccc2ccccc12`, the growth in the assay with SR leukemia is 103% (inactive) and 70.2% (inactive); in the assay on OVCAR-8 ovarian it was 102% (inactive) and 105% (inactive); in the assay on OVCAR-5 ovarian, 100% (inactive) and 104% (inactive); with OVCAR-4 ovarian, 92.2% (inactive) and 115% (inactive); with SK-OV-3 ovarian it was 92% (inactive) and 103% (inactive); in the assay with IGROV1 ovarian it was 74.9% (inactive) and 129% (inactive). The growth in the assay with OVCAR-3 ovarian was 90.1% (inactive) and 113% (inactive); in the assay on NCI/ADR-RES ovarian it was 110% (inactive) and 104% (inactive); in the assay with T-47D breast it was 120% (inactive) and 107% (inactive); in the assay on BT-549 breast, 84.4% (inactive) and 91.7% (inactive); in the assay on MDA-MB-435 melanoma, 113% (inactive) and 103% (inactive); in the assay on SW-620 colon, 99.5% (inactive) and 106% (inactive). Moreover, the growth was 97.3% (inactive) and 101% (inactive) in the assay on MCF7 breast; 103% (inactive) and 101% (inactive) with HCT-116 colon.

On to `O=C1C=C(Nc2ccccc2)c2ccccc2C1=O`, for which the growth in the assay with SR leukemia is 84.5% (inactive); in the assay on RPMI-8226 leukemia it was 52.7% (inactive) and 87.3% (inactive); with OVCAR-8 ovarian, 31.7% (inactive) and 94.3% (inactive); in the assay on OVCAR-5 ovarian, 90.2% (inactive) and 109% (inactive); in the assay on OVCAR-4 ovarian, 44.4% (inactive) and 82.5% (inactive); with IGROV1 ovarian, 65.5% (inactive) and 85.3% (inactive). In addition, the growth with OVCAR-3 ovarian is 6.63% (active) and 35.4% (inactive); with NCI/ADR-RES ovarian it was 25.1% (inactive) and 91.4% (inactive); with T-47D breast, 77.2% (inactive) and 102% (inactive); in the assay on BT-549 breast, 84.3% (inactive) and 100% (inactive); in the assay on MDA-MB-435 melanoma, -88% (active) and 99% (inactive); in the assay with SW-620 colon, 31.5% (inactive) and 94% (inactive). For the same compound, the growth in the assay with MCF7 breast was 12.9% (inactive) and 78.4% (inactive); with HCT-116 colon it was 6.58% (active) and 92.8% (inactive); in the assay with KM12 colon, 65.6% (inactive) and 84.4% (inactive).

Take `O=CN1CCCCC1`: the growth was 119% (inactive) with SR leukemia; 177% (inactive) with RPMI-8226 leukemia; 117% (inactive) in the assay on OVCAR-8 ovarian; 104% (inactive) in the assay with OVCAR-5 ovarian; 108% (inactive) with OVCAR-4 ovarian; 124% (inactive) in the assay with IGROV1 ovarian. The growth is 112% (inactive) with OVCAR-3 ovarian; 114% (inactive) in the assay on HS 578T breast; 103% (inactive) in the assay on NCI/ADR-RES ovarian; 109% (inactive) in the assay with T-47D breast; 97.3% (inactive) in the assay on BT-549 breast; 107% (inactive) in the assay with MDA-MB-435 melanoma. For the same compound, the growth in the assay on SW-620 colon was 102% (inactive); in the assay with MCF7 breast, 97.6% (inactive); in the assay on HCT-116 colon it was 104% (inactive); in the assay on KM12 colon, 100% (inactive).
